Compound activity (PubChem BioAssay)
USP1 inh = USP1/UAF1 (human) deubiquitinase inhibition | O94782 | recombinant USP1/UAF1, Ub-Rhodamine cleavage fluorescence | Potency, µM (titrated, usually from 57.1 µM), hits mostly inhibitors | 0.23% of 390,000 active | AID 743255; also: nearly all actives have a fitted effect of over 60% in size
Target sequence (O94782 whole entry, looked up): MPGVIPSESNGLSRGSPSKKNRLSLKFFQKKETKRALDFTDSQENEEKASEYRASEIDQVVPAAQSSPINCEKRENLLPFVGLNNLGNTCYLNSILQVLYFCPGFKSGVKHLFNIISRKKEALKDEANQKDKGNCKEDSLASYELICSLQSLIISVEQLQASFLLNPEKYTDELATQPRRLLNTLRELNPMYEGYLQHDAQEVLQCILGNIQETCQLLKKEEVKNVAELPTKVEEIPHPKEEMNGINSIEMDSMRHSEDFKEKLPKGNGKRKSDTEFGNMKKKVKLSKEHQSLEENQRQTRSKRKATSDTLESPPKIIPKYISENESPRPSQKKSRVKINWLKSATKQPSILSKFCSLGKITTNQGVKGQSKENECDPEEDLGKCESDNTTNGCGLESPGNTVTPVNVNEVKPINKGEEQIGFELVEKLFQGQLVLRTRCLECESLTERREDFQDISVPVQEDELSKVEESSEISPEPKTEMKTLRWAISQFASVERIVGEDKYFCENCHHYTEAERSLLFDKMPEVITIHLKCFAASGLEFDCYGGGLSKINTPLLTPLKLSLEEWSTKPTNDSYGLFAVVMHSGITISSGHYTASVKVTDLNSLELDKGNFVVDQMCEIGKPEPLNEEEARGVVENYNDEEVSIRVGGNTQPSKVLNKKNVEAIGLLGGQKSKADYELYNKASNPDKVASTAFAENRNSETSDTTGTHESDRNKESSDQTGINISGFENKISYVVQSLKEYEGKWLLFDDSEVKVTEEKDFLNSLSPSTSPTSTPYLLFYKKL
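1 nM enzyme complex + cpd, 15 min RT; start with Ub-Rho 150nM final; kinetic fluorescence ex 480/em 540, 6 reads q60 s. Buffer 50mM HEPES pH 7.8, 0.5mM EDTA, 0.1 mg/ml BSA, 1mM TCEP, 0.01% Tween-20.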
USP2a block = inhibitors of human ubiquitin-specific protease USP2a; O75604; USP2 core, Ub-CHOP2 coupled fluorogenic reporter, 485/531; Potency, µM (highest dose often 38.3 µM), hits mostly inhibitors; 0.01% of 330,000 active
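Cell-free coupled assay: 10nM USP2 core preincubated 30min RT with compound in Tris-HCl pH 8.0/CaCl2/CHAPS buffer, then 25nM Ub-CHOP2 and 25nM reporter substrate; fluorescence (Ex 485/Em 531) read after 60min RT, normalized to NEM inhibition, concentration-response curves fitted.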
ATXN2 expr inh = reduces ATXN2 reporter expression in HEK-293 cells; HEK-293 ATXN2-luciferase reporter, luminescence, 24 h; 0.72% of 360,000 active; AID 1745845; Potency, µM (top dose mostly 57 µM), hits mostly inhibitors; also: nearly all actives have a fitted effect of over 55% in size
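ATXN2-luciferase reporter cells (luciferase flanked by upstream and downstream ATXN2 gene portions) were treated 24 h at 37 °C with compounds at up to 57 uM. SteadyGlo luminescence gave expression; GF-AFC fluorescence gave viability.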
IL-1B inflam inh = inflammasome signaling inhibition, IL-1 beta readout; THP-1 LPS/ATP IL-1B secretion, AlphaLISA, 16 h; active compounds read low; activity change, % at 57.5 µM; 4.7% of 360,000 active; AID 743279; in the data active = activity change below about -50%; inconclusive = mostly about -30% to -49%
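Secreted IL-1B measured by AlphaLISA bead assay after 16 h compound exposure of THP-1 cells; compounds (final up to 57.5 uM) added 1 h before LPS (250 ng/mL) and ATP (1.25 mM) stimulation; lower signal means less secretion.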
ATXN viability = cell viability loss in ATXN counter-screen. 0.49% of 400,000 active. Potency, µM (titrated, usually from 56.7 µM), hits mostly cytotoxic. S2 cells (HEK-293 line with an ATXN2-luciferase reporter) viability, CellTiter-Fluor protease fluorescence, 24 h; also: nearly all actives have a fitted effect of over 40% in size
Large screens that a line does not name were inactive; ! = not confirmed by another sample. This is a sample that favours compounds with a hit; in the whole collection about 4.8% have one here. Unless noted, calls follow the shape of the dose curve; as a rule, active = well fitted curve in the direction sought with a large enough effect; inconclusive = small, poorly fitted or top-dose-only effect, or another doubt; inactive = no such curve, though single readings can be large; an effect the other way counts as inactive or inconclusive.

CCc1ccccc1NC(=O)CN(C)C(=O)Cn1ncc(Cl)c(Cl)c1=O	ATXN2 expr inh inconclusive, IL-1B inflam inh -108 (no result: ATXN viability)
COc1ccc(Cl)cc1Nc1cc(C)nc2nc(-c3ccccc3C)nn12	none (no result: USP2a block, IL-1B inflam inh)
CC(C)Cn1c(N)c(C(=O)NCC2CCCO2)c2nc3ccccc3nc21 (stereo not given)	IL-1B inflam inh -79.9 (no result: ATXN viability)
Cc1ccccc1OCC(=O)OCC(=O)NC1CCCCCC1	none
NC(=O)[C@@H]1CCCN1C(=O)c1cc(NC(=O)c2ccccc2)cc2ncn(C3CCCC3)c12	none (no result: USP1 inh, USP2a block, ATXN2 expr inh, IL-1B inflam inh)
Cc1ccc(-c2csc(NC(=O)c3ccc(C)o3)n2)cc1	none
Cc1cc(=O)oc2cc(NC(=O)c3cccc(S(C)(=O)=O)c3)ccc12	IL-1B inflam inh -52.5
N#Cc1c(N)[nH]c(C(=O)c2ccccc2)c1-c1ccc(Cl)cc1	ATXN viability inconclusive (no result: USP1 inh, USP2a block)
CCOc1ccc(-c2cc3c(=O)n(Cc4nc(-c5ccccc5OCC)oc4C)ccn3n2)cc1Cl	none (no result: USP2a block, IL-1B inflam inh)
CCc1ccc(O)c(N=Cc2ccccc2O)c1	none
O=C1c2ccccc2C(=O)c2c(NCCCN(CCO)CCO)cccc21	IL-1B inflam inh -103 (no result: ATXN viability)
OCCn1c(-c2ccc(F)cc2)csc1=Nc1ccccc1	IL-1B inflam inh -52.7
CCc1ccc(OCCNc2cc(N3CCNC(C)C3)ccc2[N+](=O)[O-])cc1 (stereo not given)	ATXN2 expr inh inconclusive, IL-1B inflam inh -67.1
C[C@H]1CN([C@@H](C)CO)C(=O)Cc2cc(NC(=O)C3CC3)ccc2O[C@H]1CN(C)Cc1ccc(Oc2ccccc2)cc1	ATXN2 expr inh inconclusive, IL-1B inflam inh -72.3 (no result: ATXN viability)
Nc1cc(N2CCCC2)c(Cl)cc1[N+](=O)[O-]	none
COc1ccc2[nH]cc(CCNC(=O)Cn3cc(C)c(=O)[nH]c3=O)c2c1	none (no result: USP2a block)
COc1ccccc1C1(O)CCN(CC(=O)Nc2nc(-c3ccccc3)cs2)CC1	IL-1B inflam inh -62
CC(C)N(CC[C@H](c1ccccc1)c1cc(CO)ccc1O)C(C)C	none (no result: USP1 inh, USP2a block, IL-1B inflam inh, ATXN viability)
O=C(NCC(c1ccco1)N1CCc2ccccc2C1)c1cccc([N+](=O)[O-])c1 (stereo not given)	none
Oc1ccc2ccccc2c1CN1CCCCC1	none (no result: USP2a block)
CCN1CCN(Cc2ccc(NC(=O)c3cc(NC(=O)c4cc(C)on4)cc(OC)c3)cc2C(F)(F)F)CC1	USP1 inh inconclusive, ATXN2 expr inh inconclusive, IL-1B inflam inh -83!, ATXN viability inconclusive
COc1ccc(NC(=O)CC2C(=O)N(C)C(=S)N2CCc2ccc(F)cc2)cc1 (stereo not given)	IL-1B inflam inh -64
O=C(NCCNC1CCC(c2ccccc2)CC1)c1ccc(F)cc1 (stereo not given)	ATXN2 expr inh inconclusive, IL-1B inflam inh -69.9
Cc1ccc(C(OCCN(C)C)c2cccc(C(F)(F)F)c2)cc1 (stereo not given)	IL-1B inflam inh -67
CC(/C=C1\SC(=S)N(NC(=O)c2ccncc2)C1=O)=C\c1ccccc1	IL-1B inflam inh -79
Nc1ccc(O)cc1C(=O)OCC(=O)c1ccc(C2CCCCC2)cc1	ATXN2 expr inh inconclusive, IL-1B inflam inh -94, ATXN viability inconclusive
CCOC(=O)CNC(=O)N1CCc2cc(S(=O)(=O)N3CCC(C)CC3)ccc21	none (no result: USP2a block, ATXN2 expr inh, IL-1B inflam inh, ATXN viability)
Cc1cnc(C)c(-c2cccc3c2OC(CNC(=O)CN2C(=O)c4ccccc4C2=O)C3)n1 (stereo not given)	none (no result: USP1 inh, USP2a block, ATXN2 expr inh, IL-1B inflam inh)
COc1cccc(-c2ccc(NC(=O)C3=C(C(=O)O)CCC3)c(F)c2)c1	none (no result: USP1 inh, USP2a block, IL-1B inflam inh, ATXN viability)
C/C(=N\NC(=O)c1cc(O)ccc1O)c1cccc(NC(=O)c2ccc(Cl)cc2)c1	IL-1B inflam inh -86
COc1ccc(C2=CC(=O)N(Nc3ccccc3)C2=O)cc1	IL-1B inflam inh -55.2
CN(C)Cc1cc(C(C)(C)c2ccccc2)ccc1O	IL-1B inflam inh inconclusive (no result: USP2a block)
COc1ccc(C2C(C(=O)Nc3ccccc3)=C(C)Nc3nc(-c4ccc(Cl)cc4)nn32)cc1 (stereo not given)	none (no result: USP2a block, IL-1B inflam inh)
Cc1nnc(NCc2n[nH]c(=O)c3ccccc23)c2ccccc12	ATXN2 expr inh inconclusive, IL-1B inflam inh -101, ATXN viability inconclusive
COc1ccc(Nc2nccc(-c3ccc(C#N)cc3)n2)cc1	IL-1B inflam inh inconclusive
CCCCCCCC[n+]1c(C)n(-c2ccccc2)c2ccc(NC(C)=O)cc21	IL-1B inflam inh -103.5
Cc1ccc(-c2c(C)n3c4c(=O)n(C)c(=O)n(C)c4nc3n2CCCO)cc1	ATXN2 expr inh 25.1µM, ATXN viability 28.2µM (no result: USP2a block, IL-1B inflam inh)
